Compounds without any hit were thinned out: in the full panel of roughly 83,000, 20% have a hit.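 The endpoint reported here, percent growth, reads 100 for growth as untreated, 0 for no net growth and -100 for all cells dead.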 Calls of active or inactive are those of the source. The calls were made as follows: active = growth percent below 10; inactive = the rest.
What was measured:
Experiment in all cases: NCI-60 one-dose screen, 48 h (100 = growth as untreated, 0 = no growth, -100 = all killed)
DU-145 prostate = details: 10 µM unless noted
K-562 leukemia = details: 10 µM unless noted
MALME-3M melanoma = details: 10 µM unless noted
MDA-MB-231 breast = details: 10 µM unless noted
RXF 393 renal = details: 10 µM unless noted
SF-268 CNS = details: 10 µM unless noted
SF-295 CNS = details: 10 µM unless noted
UACC-257 melanoma = details: 10 µM unless noted
M14 melanoma = details: 10 µM unless noted
HCT-15 colon = details: 10 µM unless noted
HT29 colon = details: 10 µM unless noted
SNB-75 CNS = details: 10 µM unless noted
PC-3 prostate = details: 10 µM unless noted
SK-MEL-5 melanoma = details: 10 µM unless noted
UACC-62 melanoma = details: 10 µM unless noted
LOX IMVI melanoma = details: 10 µM
SK-MEL-28 melanoma = details: 10 µM unless noted
SF-539 CNS = details: 10 µM unless noted
SNB-19 CNS = details: 10 µM unless noted
U251 CNS = details: 10 µM unless noted

Measured: growth

CC1C(c2ccccc2)OCCN1C(=S)Nc1ccc(S(=O)(=O)N2CCCCC2)cc1 (stereo unspecified)
inactive: DU-145 prostate 104% | K-562 leukemia 109% | MALME-3M melanoma 96.5% | MDA-MB-231 breast 86% | RXF 393 renal 95.5% | SF-268 CNS 109% | SF-295 CNS 99.2% | UACC-257 melanoma 91.5% | M14 melanoma 94.5% | HCT-15 colon 97.2% | HT29 colon 87.5% | SNB-75 CNS 100% | PC-3 prostate 97.7% | SK-MEL-5 melanoma 88.7% | UACC-62 melanoma 88.9% | LOX IMVI melanoma 58.9% | SK-MEL-28 melanoma 108%

CCN1CCCC(Nc2cc(C)nc(/N=C(/N)Nc3ccc(Cl)c(Cl)c3)n2)C1 (stereo unspecified)
inactive: DU-145 prostate 30.3%
active: K-562 leukemia -69.2% | MALME-3M melanoma -70.6% | MDA-MB-231 breast -56.6% | RXF 393 renal -81.3% | SF-268 CNS -54.4% | SF-539 CNS -73.7% | UACC-257 melanoma -84.9% | M14 melanoma -77.9% | HCT-15 colon -37.2% | HT29 colon -46.9% | SNB-75 CNS -76.8% | SNB-19 CNS -17.5% | U251 CNS -82.4% | PC-3 prostate 7.05% | SK-MEL-5 melanoma -97.6% | UACC-62 melanoma -80.7% | LOX IMVI melanoma -61.5% | SK-MEL-28 melanoma -87.8%

Cc1cc(N/N=C/c2ccccn2)nc2ccccc12
active: K-562 leukemia 9.21% | MALME-3M melanoma 8.16% | RXF 393 renal 8.96% | SF-268 CNS 5.12% | SF-539 CNS -37.8% | UACC-257 melanoma -22.6% | M14 melanoma -39.7% | SK-MEL-5 melanoma -43.7% | UACC-62 melanoma -46.5% | LOX IMVI melanoma 4.97%
inactive: DU-145 prostate 18.2% | MDA-MB-231 breast 42% | HT29 colon 20.3% | SNB-75 CNS 30.8% | SNB-19 CNS 24.6% | PC-3 prostate 28.3% | SK-MEL-28 melanoma 18.1%

CN1CSC(=S)N(Cc2ccccc2)C1
inactive: DU-145 prostate 110% | K-562 leukemia 49.9% | MALME-3M melanoma 99.3% | MDA-MB-231 breast 90.7% | RXF 393 renal 83.1% | SF-268 CNS 105% | SF-295 CNS 106% | UACC-257 melanoma 84.3% | M14 melanoma 92% | HCT-15 colon 84.8% | HT29 colon 24.9% | SNB-75 CNS 98.1% | SNB-19 CNS 95.5% | U251 CNS 100% | PC-3 prostate 95.4% | SK-MEL-5 melanoma 96.8% | UACC-62 melanoma 85.8% | LOX IMVI melanoma 11.3% | SK-MEL-28 melanoma 120%

CCC1C[N+]2=C(c3cc(OC)c(OC)cc3CC2)c2c1cc1n2CCc2cc(OC)c(OC)cc2-1 (stereo unspecified)
inactive: DU-145 prostate 49% | K-562 leukemia 21.5% | MALME-3M melanoma 29.9% | MDA-MB-231 breast 46.1% | RXF 393 renal 88.7% | SF-268 CNS 33.3% | SF-295 CNS 63.6% | SF-539 CNS 31.9% | M14 melanoma 36.1% | HT29 colon 41% | SNB-75 CNS 24.5% | SNB-19 CNS 33.8% | U251 CNS 22.7% | PC-3 prostate 17.4% | UACC-62 melanoma 18.7% | LOX IMVI melanoma 41.7% | SK-MEL-28 melanoma 32.8%
active: SK-MEL-5 melanoma -46.8%

O=C1Nc2ccc(Br)cc2C1=O
inactive: DU-145 prostate 99.5% | K-562 leukemia 87.2% | MALME-3M melanoma 102% | MDA-MB-231 breast 96.7% | RXF 393 renal 119% | SF-268 CNS 93.6% | SF-295 CNS 99.1% | SF-539 CNS 98.3% | M14 melanoma 98.4% | HT29 colon 100% | SNB-75 CNS 92.7% | SNB-19 CNS 101% | U251 CNS 98.5% | PC-3 prostate 92.8% | SK-MEL-5 melanoma 101% | UACC-62 melanoma 90.4% | LOX IMVI melanoma 87.4% | SK-MEL-28 melanoma 108%

O=C(c1ccccc1)C(Br)[N+](=O)[O-] (stereo unspecified)
inactive: DU-145 prostate 105% | K-562 leukemia 25.8% | MALME-3M melanoma 54.4% | MDA-MB-231 breast 93.2% | RXF 393 renal 117% | SF-268 CNS 102% | SF-295 CNS 101% | UACC-257 melanoma 79% | M14 melanoma 84.3% | HCT-15 colon 78.1% | HT29 colon 90.5% | SNB-75 CNS 86.3% | SNB-19 CNS 102% | U251 CNS 84.2% | PC-3 prostate 89.4% | SK-MEL-5 melanoma 102% | UACC-62 melanoma 89.8% | LOX IMVI melanoma 80.5% | SK-MEL-28 melanoma 106%

CCc1cnc2ccccc2c1/C=C/c1ccc(N(C)C)cc1
inactive: DU-145 prostate 68.4% | K-562 leukemia 13% | MALME-3M melanoma 50.7% | MDA-MB-231 breast 38.8% | RXF 393 renal 63% | SF-268 CNS 57.4% | SF-295 CNS 26% | UACC-257 melanoma 56.4% | M14 melanoma 28.2% | SNB-75 CNS 43.4% | U251 CNS 26% | PC-3 prostate 54.7% | SK-MEL-5 melanoma 46.6% | UACC-62 melanoma 25.3% | LOX IMVI melanoma 43.7% | SK-MEL-28 melanoma 59.9%
active: HT29 colon 5.62%

Cc1cc(C)c(C#N)c(Sc2nc(C)c([N+](=O)[O-])c(C)c2C#N)n1
active: LOX IMVI melanoma 1.66%
inactive: DU-145 prostate 41.7% | K-562 leukemia 14.5% | MALME-3M melanoma 36.1% | MDA-MB-231 breast 91.4% | RXF 393 renal 55.2% | SF-268 CNS 81.6% | SF-295 CNS 84.1% | SF-539 CNS 49.5% | M14 melanoma 54.2% | HT29 colon 35.8% | SNB-75 CNS 66% | SNB-19 CNS 98.4% | PC-3 prostate 77.1% | SK-MEL-5 melanoma 86.5% | UACC-62 melanoma 66.8% | SK-MEL-28 melanoma 78.7%
